Assay results published in PubChem BioAssay (NCATS).
Where “and” joins values, the source holds several entries; their conditions need not be identical. Identical values can stand only once. Inconclusive results are not listed. A call without a number means that no potency is given here. Calls of active or inactive are those of the source. Unless noted, calls come from the whole dose curve; as a rule, active = well fitted curve in the direction sought with a large enough effect; inconclusive = small, poorly fitted or top-dose-only effect, or another doubt; inactive = no such curve, though single readings can be large; an effect the other way counts as inactive or inconclusive.

How the values were obtained:
[1] = target: Voltage-gated inwardly rectifying potassium channel KCNH2 (Homo sapiens) (UniProt Q12809); experiment: qHTS Assay for Small Molecule Inhibitors of the Human hERG Channel Activity (AID 588834); settings: U2OS BacMam hERG, FluxOR thallium flux fluorescence; series mostly up to 46.1 µM;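 note: lower thallium flux fluorescence means stronger hERG block; nearly all actives have a fitted effect of over 50% in size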; note: potency is the fitted concentration of half-maximal effect
Voltage-gated inwardly rectifying potassium channel KCNH2 (Homo sapiens), sequence (Q12809 whole entry, looked up): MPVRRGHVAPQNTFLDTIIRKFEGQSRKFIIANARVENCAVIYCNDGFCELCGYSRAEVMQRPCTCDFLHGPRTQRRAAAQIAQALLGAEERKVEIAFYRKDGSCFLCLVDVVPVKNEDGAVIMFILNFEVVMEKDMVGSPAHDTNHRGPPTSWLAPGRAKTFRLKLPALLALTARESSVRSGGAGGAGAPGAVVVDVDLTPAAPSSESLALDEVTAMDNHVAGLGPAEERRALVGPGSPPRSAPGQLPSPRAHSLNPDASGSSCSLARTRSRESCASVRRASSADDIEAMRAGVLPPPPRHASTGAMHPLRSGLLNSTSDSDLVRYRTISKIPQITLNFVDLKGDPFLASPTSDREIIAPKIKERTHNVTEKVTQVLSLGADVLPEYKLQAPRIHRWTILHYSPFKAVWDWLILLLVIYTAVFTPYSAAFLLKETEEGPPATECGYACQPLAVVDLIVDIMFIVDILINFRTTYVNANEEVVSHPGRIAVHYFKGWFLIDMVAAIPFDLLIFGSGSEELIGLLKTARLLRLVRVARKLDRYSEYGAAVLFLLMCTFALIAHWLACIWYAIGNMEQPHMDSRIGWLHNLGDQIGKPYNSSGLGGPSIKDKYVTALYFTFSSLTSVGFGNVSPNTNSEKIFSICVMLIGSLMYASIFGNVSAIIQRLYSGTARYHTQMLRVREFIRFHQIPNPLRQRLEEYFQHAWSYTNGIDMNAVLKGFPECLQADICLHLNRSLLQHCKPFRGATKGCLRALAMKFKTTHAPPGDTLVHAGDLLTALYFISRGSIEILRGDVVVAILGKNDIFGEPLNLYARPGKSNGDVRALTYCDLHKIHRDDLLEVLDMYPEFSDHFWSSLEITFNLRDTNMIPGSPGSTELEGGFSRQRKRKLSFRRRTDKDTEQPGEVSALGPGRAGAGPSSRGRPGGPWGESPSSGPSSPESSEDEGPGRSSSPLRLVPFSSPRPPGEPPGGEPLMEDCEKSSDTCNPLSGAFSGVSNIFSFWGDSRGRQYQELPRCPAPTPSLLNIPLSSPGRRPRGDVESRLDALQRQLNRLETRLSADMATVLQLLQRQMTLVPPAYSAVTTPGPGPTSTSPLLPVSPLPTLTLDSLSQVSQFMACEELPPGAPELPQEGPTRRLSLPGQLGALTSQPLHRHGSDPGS
Method in brief: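 Thallium serves as surrogate for K+ influx through BacMam-delivered hERG in U2OS cells. Compounds are added for about 10 minutes after dye loading; stimulation buffer then starts flux, monitored kinetically on FDSS.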

[2] = target: Luciferin 4-monooxygenase (Photinus pyralis) (UniProt P08659); experiment: Biochemical firefly luciferase enzyme assay for NPC (AID 624030);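 note: purified P. pyralis luciferase at 10 nM with luciferin and ATP substrate; nearly all actives have a fitted effect of over 70% in size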; settings: purified P. pyralis luciferase, luminescence, 5 min; series mostly up to 58.6 µM
Luciferin 4-monooxygenase (Photinus pyralis), sequence (P08659 whole entry, looked up): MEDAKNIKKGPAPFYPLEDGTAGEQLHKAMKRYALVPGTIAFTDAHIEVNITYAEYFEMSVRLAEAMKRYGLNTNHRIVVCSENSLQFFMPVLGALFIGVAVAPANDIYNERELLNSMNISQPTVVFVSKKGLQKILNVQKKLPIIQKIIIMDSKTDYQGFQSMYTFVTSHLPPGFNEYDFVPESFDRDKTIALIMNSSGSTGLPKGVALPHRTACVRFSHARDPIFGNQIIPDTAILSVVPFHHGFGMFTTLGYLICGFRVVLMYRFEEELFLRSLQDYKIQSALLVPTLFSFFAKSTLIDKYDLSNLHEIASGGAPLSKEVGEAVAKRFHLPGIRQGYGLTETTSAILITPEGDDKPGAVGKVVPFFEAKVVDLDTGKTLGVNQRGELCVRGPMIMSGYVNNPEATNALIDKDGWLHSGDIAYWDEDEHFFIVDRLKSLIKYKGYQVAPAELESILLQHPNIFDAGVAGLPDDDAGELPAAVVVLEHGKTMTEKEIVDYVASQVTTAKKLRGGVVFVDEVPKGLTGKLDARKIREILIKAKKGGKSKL
Method in brief: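 Purified P. pyralis luciferase at 10 nM in 50 mM Tris Acetate (final), luminescence read within 5 minutes of enzyme addition to compounds. Activity normalised to PTC124 versus DMSO; concentration-response curves classed by r2, magnitude and activity.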

[3] = S16 Schwann cell viability assay (CellTiter-Glo assay) (AID 624031); settings: S16 rat Schwann cells viability, 24 h; series mostly up to 57.5 µM; note: nearly all actives have a fitted effect of over 70% in size; note: potency is the fitted concentration of half-maximal effect
Method in brief: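 Luminescent ATP read-out (CellTiter-Glo) after 24 h compound exposure of native S16 rat Schwann cells at 37 °C. Signals were normalized between cell-free wells and DMSO-treated cells, set as 0% activity.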

[4] = S16 Schwann cell PMP22 intronic element firefly luciferase assay (AID 624032); settings: S16 rat Schwann cells, PMP22 element FLuc, 24 h; series mostly up to 57.5 µM; note: nearly all actives have a fitted effect of over 30% in size; note: potency is the fitted concentration of half-maximal effect
Method in brief: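 Rat S16 Schwann cells stably carrying firefly luciferase driven by a PMP22 intronic element, in 10% FBS, treated 24 h at 37 C. ONE-Glo luminescence normalized to PTC124 control and DMSO (0%); curves classed by r2, magnitude and activity.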

[5] = S16 Schwann cell PMP22 intronic element beta-lactamase assay (AID 624044; calls by dose curve; note: nearly all actives have a fitted effect of over 15% in size); settings: S16 rat Schwann cells, PMP22 element beta-lactamase FRET, 24 h; series mostly up to 38.3 µM
Method in brief: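 Beta-lactamase reporter under a PMP22 intronic regulatory element in stable S16 rat Schwann cells; 24 h compound exposure. 460 nm blue signal normalized between DMSO (0%) and potassium clavulanate, with 535 nm FRET tracking viability; curves classed by r2 and response.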

SMILES | Potency [1] | Potency [2] | Potency [3] | Potency [4] | Potency [5]
C[C@@H]1CN(c2c(F)c(F)c3c(=O)c(C(=O)O)cn(C4CC4)c3c2F)C[C@H](C)N1 | inactive | inactive | inactive | inactive | 
O=C(O)c1ccccc1O | inactive |  | inactive | inactive | inactive
CCN(CC)CCNC(C(=O)OCCC(C)C)c1ccccc1 (centres undefined) | 12.6 µM (active) | inactive | inactive | inactive | inactive
O=C1OC(OC(=O)c2cccnc2Nc2cccc(C(F)(F)F)c2)c2ccccc21 (centres undefined) | inactive | inactive | inactive | 7.21 µM (active) | 
CNCCCC1c2ccccc2C=Cc2ccccc21 |  | inactive |  |  | 
O=C(O)c1ccccn1 | inactive | inactive | inactive |  | inactive
c1ccc(CN(CC2=NCCN2)c2ccccc2)cc1 |  | inactive |  |  | 
O=S(=O)(O)c1cc(I)c(O)c2ncccc12 | inactive |  | inactive | inactive | 
Cc1cc(C(C#N)c2ccc(Cl)cc2)c(Cl)cc1NC(=O)c1cc(I)cc(I)c1O (centres undefined) | inactive |  | inactive |  | inactive
CCCCOc1cc(C(=O)OCCN(CC)CC)ccc1N | 4.47 µM (active) | inactive | inactive | inactive | inactive
Cc1cc2c(cc1S(N)(=O)=O)S(=O)(=O)CCC2 | inactive | inactive | inactive | inactive | inactive
CCOc1ccc2ccccc2c1C(=O)N[C@@H]1C(=O)N2[C@@H]1SC(C)(C)[C@@H]2C(=O)O | inactive | inactive | inactive |  | inactive
CCN(CC)CCSC(=O)C(c1ccccc1)c1ccccc1 | 2.51 µM (active) and 4.47 µM (active) | inactive | inactive |  | inactive
CC(=O)Nc1ccc(/C=N/NC(N)=S)cc1 | inactive | inactive | inactive | inactive | 
CCN(CC)CCOC(=O)C1(C2CCCCC2)CCCCC1 |  | inactive |  |  | 
O=c1cc[nH]c(=S)[nH]1 | inactive | inactive | inactive | inactive | 
Cc1ncc(COP(=O)(O)O)c(C=O)c1O | inactive | inactive | inactive | inactive | 
O=C(O)CC(O)C(=O)O (centres undefined) | inactive | inactive | inactive | inactive | inactive
CCN(CC)CCNC(=O)c1cc(Cl)c(N)cc1OC | inactive | inactive | inactive | inactive | inactive

SMILES | Potency [1] | Potency [2] | Potency [3] | Potency [4] | Potency [5]
CC[C@@]1(c2ccccc2)NC(=O)N(C)C1=O | inactive | inactive | inactive |  | inactive
CCCCN(CCCC)CC(O)c1cc(Cl)cc2c1-c1ccc(Cl)cc1/C2=C/c1ccc(Cl)cc1 (centres undefined) |  | inactive | 28.7 µM (active) |  | 
CCC(=O)Nc1ccc(O)cc1 |  | inactive | inactive | inactive | 
COc1cc(C)c(Cc2cnc(N)nc2N)cc1OC |  | inactive |  | inactive | 
CC(=O)NC(Cc1ccccc1)C(=O)O (centres undefined) |  | inactive | inactive |  | inactive
C=Cc1c(C)c2cc3[nH]c(cc4nc(cc5nc(cc1[nH]2)C(C)=C5CCC(=O)O)C(CCC(=O)O)=C4C)c(C)c3C=C |  | inactive | inactive | 12.8 µM (active) | inactive
N[C@@H](CSCCCO)C(=O)O |  | inactive | inactive | inactive | 
NC(=O)NNc1ccccc1 |  | inactive | inactive |  | inactive
CC(C)(C)C(=O)NCCCC(=O)O |  | inactive | inactive |  | 
CCCCN1CCCC[C@H]1C(=O)Nc1c(C)cccc1C |  | inactive |  | inactive | inactive
CNCCC(Oc1ccc(C(F)(F)F)cc1)c1ccccc1 (centres undefined) |  | inactive |  |  | inactive
CC(C)(C)NCC(O)COc1ccc(NC(=O)NC2CCCCC2)cc1 (centres undefined) |  | inactive | inactive | inactive | 
CSc1ccc2c(c1)C(N1CCN(C)CC1)Cc1ccccc1S2 (centres undefined) |  | inactive | 12.8 µM (active) | 20.3 µM (active) | inactive
CC(=O)CCC(=O)O |  | inactive | inactive | inactive | 
COc1ccc2c(c1)C(=O)N(CCc1ccc(S(=O)(=O)NC(=O)NC3CCCCC3)cc1)C(=O)C2(C)C |  | inactive | inactive |  | inactive
OCC(O)CN1CCN(c2ccccc2)CC1 (centres undefined) |  | inactive | inactive | inactive | inactive
CCOc1nc2cccc(C(=O)O)c2n1Cc1ccc(-c2ccccc2-c2nn[nH]n2)cc1 |  | inactive | inactive |  | 
O=Cc1ccccc1C=O |  | inactive |  |  | 
CCCCN(CCCC)CCCOC(=O)c1ccc(N)cc1 |  | inactive | inactive |  | 
CN1CCN(C2Cc3ccccc3Sc3ccc(Cl)cc32)CC1 (centres undefined) |  | inactive |  |  | inactive
